ERb SRC1 inh: blocks coactivator binding to human estrogen receptor beta; TR-FRET ER-beta LBD / SRC1-Cy5 peptide binding; receptor agonist-loaded with 1 µM estradiol; actives 1.3% (n = 86,000); inhibition, % at 25.6 µM; Q92731;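 active = compounds whose percent inhibition of the receptor-coactivator binding signal exceeds about 50% in the single-dose screen, limit read from the data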
Target sequence (Q92731 whole entry, looked up, the tested form may be a part): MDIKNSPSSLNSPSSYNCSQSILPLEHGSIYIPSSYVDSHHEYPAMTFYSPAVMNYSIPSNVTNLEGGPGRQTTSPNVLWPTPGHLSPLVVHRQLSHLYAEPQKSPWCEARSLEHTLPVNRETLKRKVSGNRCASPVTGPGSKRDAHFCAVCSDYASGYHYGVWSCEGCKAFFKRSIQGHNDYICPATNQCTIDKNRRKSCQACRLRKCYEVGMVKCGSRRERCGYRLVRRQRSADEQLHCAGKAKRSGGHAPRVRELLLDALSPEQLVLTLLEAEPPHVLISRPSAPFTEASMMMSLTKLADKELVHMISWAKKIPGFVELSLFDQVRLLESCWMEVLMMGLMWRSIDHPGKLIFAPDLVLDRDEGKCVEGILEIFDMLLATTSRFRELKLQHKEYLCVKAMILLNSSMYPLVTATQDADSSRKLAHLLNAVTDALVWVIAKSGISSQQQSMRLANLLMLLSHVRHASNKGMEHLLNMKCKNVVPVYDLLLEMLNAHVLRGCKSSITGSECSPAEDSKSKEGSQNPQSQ
DAT uptake mod: modulates human dopamine transporter uptake under cocaine. Q01959. LLC-PK1 hDAT cells, [14C]-dopamine uptake with cocaine IC80; actives deviate in either direction. B-score at 10 µM. actives 1.3% (n = 110,000). AID 449768;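 active = Z score or B-score, a plate-position-corrected score, falls beyond the plate's 99.7% confidence bounds, in either direction; inactive = both scores lie inside the 99.7% bounds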
ERa coact inh: ER-alpha (human) coactivator binding inhibition | TR-FRET ER-alpha LBD / SRC-1 peptide, estradiol-bound | actives 1.7% (n = 86,000) | AID 629 | inhibition, % at 25.6 µM; in the data active = inhibition above about 50%
ERa coact pot: ER-alpha (human) coactivator binding potentiation. P03372. TR-FRET ERalpha-LBD/SRC-Cy5 coactivator binding, 2 h; 100 = basal binding, no effect. coactivator binding (% of control), % at 25.6 µM. actives 1.3% (n = 86,000). AID 639; in the data active = activity above about 200%;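 note: binding measured in presence of low estradiol as agonist stimulus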
MT1-MMP txn act: activates MT1-MMP transcription | HT1080 MT1-MMP promoter luciferase reporter, luminescence, overnight; hits give high values | actives 0.16% (n = 86,000) | activation factor at 10 µM | AID 750;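 active = activation factor of at least 2 for MT1-MMP transcription at 10 µM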
Of the large screens only hits and unclear results are named; the others gave an inactive call; [ ] = dose if it differs, or a comment. Rows were chosen to be rich in hits. Some 3.8% of all compounds tested hit in one or more screens of this group.

O=c1cc(CN2CCN(c3ccccc3)CC2)c2cc(O)c(-c3ccccc3)cc2o1	ERa coact inh 79[fluorescence artefact?]
O=C(CN1C(=O)c2ccccc2C1=O)Nc1ccc(-c2nc3ccccc3o2)cc1	ERa coact pot 213.4
CCCN1CCC(=O)N([C@H](CSc2ccc(OC)cc2)Cc2ccccc2)CC1	DAT uptake mod 2.5 (no result: ERb SRC1 inh, ERa coact inh, ERa coact pot, MT1-MMP txn act)
O=C(C1=C[C@H](c2ccccc2)C[C@H](OCc2ccc(CO)cc2)O1)N1CCN(Cc2ccccc2)CC1	DAT uptake mod 2.79 (no result: ERb SRC1 inh, ERa coact inh, ERa coact pot, MT1-MMP txn act)
CCn1c(=O)c(C(=O)Nc2cccnc2)c(O)c2ccccc21	none (no result: DAT uptake mod)
Cn1ccnc1SCC(=O)Nc1sccc1C#N	ERa coact inh 66.8[fluorescence artefact?]
CCOC(=O)c1ccc(NC(=O)c2c(O)c3ccccc3n(C)c2=O)cc1	ERa coact inh 63 (no result: DAT uptake mod)
COc1ccc(-c2cc(C#N)nc(N3CCNCC3)n2)cc1	ERa coact pot 305[fluorescence artefact?]
CCn1c(SCC(=O)N/N=C/c2ccc(OC)c(OC)c2)nc2ccccc21	DAT uptake mod 4.19 (no result: ERb SRC1 inh, ERa coact inh, ERa coact pot, MT1-MMP txn act)
CC(=O)C1=C(C)NC(SCC(=O)c2ccc(C)cc2)=C(C#N)C1c1ccco1 (stereo not drawn)	none
Cc1[nH]c2ccccc2c1Cc1nnc(SCc2ccccc2)o1	none (no result: MT1-MMP txn act)
Cc1ccc(-c2nnc(COc3cccc(-n4cnnn4)c3)o2)cc1	DAT uptake mod -11
CSc1nc2ccc3nc(NC(=O)c4ccccc4)sc3c2s1	ERa coact inh 55[fluorescence artefact?], ERa coact pot 223[fluorescence artefact?] (no result: MT1-MMP txn act)
O=S(=O)(/N=C(\Sc1ccc(Cl)cc1)c1ccccc1)c1ccccc1	ERb SRC1 inh 55[fluorescence artefact?], ERa coact inh 77
O=C(Nc1ccc(-c2nc3ccccc3o2)cc1)c1ccc2c(c1)OCO2	ERa coact inh 57.2[fluorescence artefact?]
Cc1cc(C)cc(NC(=O)CSc2nnc(-c3ccccc3Br)o2)c1	none
N#Cc1c(N)oc(-c2ccc3c(c2)OCO3)c1-c1ccc2c(c1)OCO2	ERb SRC1 inh 73, ERa coact inh 73
O=C(NCCCN1CCN(c2cccc(Cl)c2)CC1)c1ccc(N2CCCC2=O)cc1	none
Nc1ncnc2oc(-c3ccco3)c(-c3ccco3)c12	ERb SRC1 inh 88[fluorescence artefact?], ERa coact inh 94[fluorescence artefact?]
COC(=O)[C@@]1(Cc2ccccc2)[C@H]2c3cc(C(=O)N(C)C)n(CCF)c3C[C@H]2CN1C(=O)c1ccccc1	none (no result: ERb SRC1 inh, DAT uptake mod, ERa coact inh, ERa coact pot)
Cn1c(CC(=O)Nc2ccc(Cl)c(Cl)c2)nnc1SCC(=O)N1CCN(c2ccccc2)CC1	ERa coact inh 72[fluorescence artefact?]
C=C1C(=O)[C@@]23[C@H](O)C[C@@H]4C(C)(C)CC[C@H](O)[C@@]4(C)[C@@H]2CC[C@@H]1[C@H]3O	none (no result: ERb SRC1 inh, ERa coact inh, ERa coact pot, MT1-MMP txn act)
O=C(c1ccccc1Oc1ccccc1)N1CCN(c2ccccc2F)CC1	none
O=C(Nc1cccc(C(F)(F)F)c1)C1CCCN(S(=O)(=O)c2cnc[nH]2)C1 (stereo not drawn)	none
CCOc1ccc(CC2S/C(=N/c3ccccn3)NC2=O)cc1 (stereo not drawn)	ERa coact pot 331.1
CCNC(=O)CSc1ncnc2sccc12	ERa coact inh 66[fluorescence artefact?]
CCOc1ccc(NC(=O)CSCc2cnn(-c3ccccc3)c2-n2cccc2)cc1	none
COc1cc(C(=O)N(Cc2cc3cc(C)ccc3[nH]c2=O)CC2CCCO2)cc(OC)c1OC (stereo not drawn)	none
CCCSc1nnc(NC(=O)c2sc3nc(-c4cccs4)ccc3c2N)s1	none (no result: ERb SRC1 inh, ERa coact inh, ERa coact pot)
O=C(O)C1CC=CCC1C(=O)Nc1ccc(S(=O)(=O)N2CCCc3ccccc32)cc1 (stereo not drawn)	DAT uptake mod 1.34
COc1cc(N2CCCC2)c(OC)cc1/C=c1/sc2nc3ccccc3n2c1=O	ERb SRC1 inh 74[fluorescence artefact?], ERa coact inh 97[fluorescence artefact?] (no result: DAT uptake mod)
CNCc1ccccc1Sc1ccc(OC)c(OC)c1	none (no result: ERb SRC1 inh, ERa coact inh, ERa coact pot, MT1-MMP txn act)
Cc1ccc(-n2c(SCn3nnc4ccccc4c3=O)nnc2-c2cccnc2)c(C)c1	ERa coact inh 87[fluorescence artefact?]
CCNc1nc(NCC)nc(OCCOC(=O)c2ccccc2)n1	none
COc1ccc(CC(=O)Nc2ccc(-c3nnc(-c4ccccc4)o3)cc2)cc1OC	ERb SRC1 inh 50.7[fluorescence artefact?], ERa coact inh 70.3[fluorescence artefact?]
COc1ccc2nc(SCC(=O)Nc3ccc4sc(C)nc4c3)c(C#N)cc2c1	none (no result: ERb SRC1 inh, ERa coact inh, ERa coact pot, MT1-MMP txn act)
Cc1ccc(-c2cc(-c3ccccc3)c3c(N)c(S(C)(=O)=O)sc3n2)cc1	none
Cc1cc2ccccc2n1CCNC(=O)c1ccc(S(=O)(=O)N2CCCCC2)cc1	DAT uptake mod 2.5, ERa coact pot 348[fluorescence artefact?] (no result: MT1-MMP txn act)
COc1ccc(CCNC(=O)c2ccncc2)cc1OC	none
COc1ccc(S(=O)(=O)N2CCCC(C(=O)Nc3cccc(C(C)=O)c3)C2)cc1 (stereo not drawn)	DAT uptake mod 1.9
O=C(Nc1ccc2c(c1)OCO2)c1ccc2c(c1)S(=O)(=O)c1ccccc1C2=O	none (no result: ERb SRC1 inh, ERa coact inh, ERa coact pot, MT1-MMP txn act)
NC(=O)CC(NC(=O)c1ccccc1)c1ccc(NC2CCCC2)c([N+](=O)[O-])c1 (stereo not drawn)	none (no result: ERb SRC1 inh, ERa coact inh, ERa coact pot, MT1-MMP txn act)
NC(=O)C(c1ccc(Cl)cc1Cl)c1ncc(C(F)(F)F)cc1Cl (stereo not drawn)	none (no result: ERb SRC1 inh, ERa coact inh, ERa coact pot, MT1-MMP txn act)
O=C(Nc1ccc(N2CCOCC2)cc1)C1CCCN(S(=O)(=O)c2cccc(C(F)(F)F)c2)C1 (stereo not drawn)	ERb SRC1 inh 85[fluorescence artefact?]
Cc1ccc2nc(NCCO)nc(-c3ccccc3)c2c1	none (no result: DAT uptake mod)
CCN(CC)c1c(-c2ccccc2)c2cc(C)ccc2[nH]c1=O	ERa coact pot 248.1[fluorescence artefact?]
COc1ccc(-c2nc(CSCC(=O)N3CCc4ccccc4C3)c(C)o2)cc1OC	DAT uptake mod 1.9
CCCCc1cc(=O)oc2cc(OCC(=O)N3CCc4ccccc43)ccc12	ERa coact pot 200.4 (no result: MT1-MMP txn act)
COc1ccc2nc(NC(=O)c3ccoc3C)sc2c1	none
COC(C[C@H]1O[C@H]1[C@@H](O)[C@H](C)OCc1ccccc1)OC	none (no result: ERb SRC1 inh, ERa coact inh, ERa coact pot, MT1-MMP txn act)
Clc1ccc2oc(-c3cccnc3)nc2c1	none
COc1ccc(OCc2ccc(C(=O)N3CCOCC3)cc2)cc1	none
O=C(NC1(C(F)(F)F)C(=O)Nc2c1c(=O)[nH]c(=O)n2-c1ccccc1)c1ccncc1 (stereo not drawn)	none
COc1ccc(CNCC(=O)Nc2cc(C)nn2-c2nc(C)cc(C)n2)cc1OC	none (no result: ERb SRC1 inh, DAT uptake mod, ERa coact inh, ERa coact pot)
COc1ccc(CN(Cc2cccnc2)C(=S)NCCc2ccccc2)cc1OC	DAT uptake mod 2 (no result: ERb SRC1 inh, ERa coact inh, ERa coact pot, MT1-MMP txn act)

High-throughput results: PubChem BioAssay, several laboratories
